# In the library only some 3.8% were active in any assay of this set; here they are far more common.
# TrxR1 substrate = substrates of rat thioredoxin reductase 1. O89049. purified TrxR1 substrate turnover, NADPH consumption readout. Potency, µM (series often up to 114 µM), for inactives: at the top dose activity change, negative = substrate turnover. 0.01% of 390,000 active. AID 588456; further: nearly all actives have a fitted effect of over 50% in size
#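 Rat TrxR1, dispensed at 90 nM, was prereduced with 400 uM NADPH (final) for 5 min at ~22 deg C, then incubated with compound 15 min before 400 uM selenite. A first-read NADPH fluorescence drop versus no-compound background flagged substrates.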
# VDR inh = inhibitors of human vitamin D receptor | P11473 | VDR-SRC2-3 peptide fluorescence polarization, 2 h | Potency, µM, without a hit: max response, negative = inhibition, most hits filed as inhibitors | 0.93% of 400,000 active
#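 VDR–SRC2-3 interaction, FP format. Cmpds 23 nl via pintool, brief spin, 2 h ambient incubation.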
# KAT2A inh = GCN5L2 (KAT2A) acetyltransferase inhibition; Q92830; GCN5L2 HAT assay, ThioGlo1 CoA-SH fluorescence; Potency, µM (series often up to 58.9 µM), without a hit: at the highest dose activity change, negative = inhibition, hits mostly inhibitors; 0.21% of 390,000 active; AID 504327
#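 Enzyme at 20nM final was mixed with library compounds for 15 min at room temperature. Peptide H3(1-25) at 75uM, acetyl-CoA at 70uM and ThioGlo1 at 50uM were then added. Plates were read immediately and after 20 min (Ex340nm/Em540nm).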
# Sfp PPTase inh = Sfp phosphopantetheinyl transferase inhibition; Q9F4F7; Biochemical Sfp PPTase activity, qHTS; Potency, µM, for the others: largest response in the series, negative = inhibition, most hits filed as inhibitors; 3.5% of 310,000 active;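 further: the enzyme is Sfp with the accession as filed and its product quenches rhodamine fluorescence; 0% = enzyme reaction without inhibitor and -100% = no enzyme wells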
#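 Step 1, compound plus 15 nM Sfp-PPTase, 15 min, room temperature. Step 2, add rhodamine-CoA (5 uM) and BHQ-2-YbbR (12.5 uM). Step 3, read 525/598 nm fluorescence at 0 and 30 min.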
# GLS inh = glutaminase GLS (human) inhibition; Potency, µM (doses to about 45.5 µM), for the others: top-dose activity change, negative = inhibition, usual class: inhibitors; GLS enzymatic activity, qHTS titration; AID 624170; O94925; 0.21% of 410,000 active
# Target sequence (O94925 whole entry, looked up): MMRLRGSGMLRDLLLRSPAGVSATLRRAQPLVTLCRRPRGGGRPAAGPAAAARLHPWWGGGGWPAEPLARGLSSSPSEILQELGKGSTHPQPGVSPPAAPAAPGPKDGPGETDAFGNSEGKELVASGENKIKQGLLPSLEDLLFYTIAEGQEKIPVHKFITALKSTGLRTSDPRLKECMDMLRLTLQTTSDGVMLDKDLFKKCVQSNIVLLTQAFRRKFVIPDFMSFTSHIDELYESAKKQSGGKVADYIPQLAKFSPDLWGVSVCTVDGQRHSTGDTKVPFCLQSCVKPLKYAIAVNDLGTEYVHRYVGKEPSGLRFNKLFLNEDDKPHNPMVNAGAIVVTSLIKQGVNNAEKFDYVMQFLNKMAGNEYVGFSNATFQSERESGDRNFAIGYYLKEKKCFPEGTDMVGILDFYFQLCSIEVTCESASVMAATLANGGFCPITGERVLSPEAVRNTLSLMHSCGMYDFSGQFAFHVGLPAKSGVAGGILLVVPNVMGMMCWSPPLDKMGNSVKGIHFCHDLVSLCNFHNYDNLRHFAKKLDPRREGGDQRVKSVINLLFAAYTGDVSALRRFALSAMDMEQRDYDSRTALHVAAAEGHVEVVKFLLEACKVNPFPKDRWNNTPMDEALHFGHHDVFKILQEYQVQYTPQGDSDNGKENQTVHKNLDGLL
#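 hKGA; 45 mM KH2PO4 pH 8.2 + 0.02% Tween-20; cpd via pin tool; 1 mM Gln soln; GluOx/HRP/Amplex Red; RT 30 min; fluor. t0 & final.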
# TrxR1 inh = blocks rat thioredoxin reductase 1; recombinant rTrxR1, NADPH fluorescence consumption, selenite substrate; 1% of 390,000 active; O89049; Potency, µM (doses to about 114 µM), for the others: at the highest dose activity change, negative = inhibition, most hits filed as inhibitors; further: nearly all actives have a fitted effect of over 65% in size
#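 Rat TrxR1 (90 nM in the dispensed reagent) was pre-reduced with 400 uM NADPH for 5 min at room temperature, then incubated with compound for 15 min. After 400 uM selenite was added, NADPH fluorescence (Ex 340/Em 450 nm) was followed for 8 min.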
# Numbers without * were called inactive; ? = inconclusive; · = no result given; ! = repeats disagree; [ ] = another dose, or the depositor's remark. The call rests on the fitted dose curve; in most records, active means well fitted curve in the direction sought with a large enough effect; inconclusive means small, poorly fitted or top-dose-only effect, or another doubt; inactive means no such curve, though single readings can be large; an effect the other way counts as inactive or inconclusive. Unless noted, on the % scale 0 is the no-effect control and ±100 the full control effect; potency means the concentration at half of the fitted maximal effect.
SMILES,TrxR1 substrate,VDR inh,KAT2A inh,Sfp PPTase inh,GLS inh,TrxR1 inh
CCc1ccccc1NC(=O)c1c(NC(=O)c2ccccc2)sc2c1CCCC2,81%,-9%,-4%,·,0%,89µM*
COc1cccc(-c2nn(-c3ccccc3)cc2CN(C)Cc2c(C)nc3ccccn23)c1,12%,15%,-14%,56µM*,2%,27%
O=C1CCCC/C1=C\Nc1ccc(S(=O)(=O)Nc2cnc3ccccc3n2)cc1,-6%[57.1 µM],-15%,22µM*,10%,11%,-11%[57.1 µM]
Cc1ccc(C(C(=O)NC(C)(C)C)N(CC2CCCO2)C(=O)Cn2nnc(-c3ccc(C)o3)n2)cc1 (stereo not drawn),4%,12%,-5%,56µM*,11%,23%
Cn1c2ccsc2c2ncn(Cc3ccc(F)cc3)c(=O)c21,-4%,10%,-3%,·,?,5%
CC(C)(C)NC(=O)C(=O)NN=C1CCCCCCCCCCC1,-5%,13%,2%,79µM*,6%,-20%
Cc1csc(NC(=O)CCC(=O)c2cccs2)n1,5%[57.1 µM],-10%,-3%,19%,3%,34%[57.1 µM]
Cc1[nH]nc(Nc2ccccc2)c1[N+](=O)[O-],-10%,1%,72%,1%,30%,-14%
Cc1cccc(NC(=O)c2ccccc2NC(=O)C2CCCCC2)c1C,7%,1%,-25%,28µM*,-1%,28%
CCOc1cc(/C=C(\C#N)C(=O)Nc2cccc(C(=O)O)c2)cc(Br)c1OC(=O)c1ccc(OC)cc1,-9%,25µM*,25µM*,79µM*,4%,-8%
CN(C)/[N+]([O-])=N\Oc1cc(OC(=O)c2ccc(N)cc2)c([N+](=O)[O-])cc1[N+](=O)[O-],-16%,·,·,·,·,-33%
O=C1COc2ccccc2C(c2nc3ccccc3[nH]2)N1C1CC1 (stereo not drawn),·,·,·,·,-21%,·
Nc1cc2c(cc1O)CCCC2,6%[57.1 µM],5%,-3%,4.5µM*,?,1%[57.1 µM]
O=S(=O)(Nc1ccc(S(=O)(=O)N2CCOCC2)cc1)c1ccccc1,8%[57.1 µM],-3%,-23%,9%,2%,-5%[57.1 µM]
CCCS(=O)(=O)C(=C(Nc1ccc(OC)cc1)Nc1ccc(OC)cc1)S(=O)(=O)CCC,-4%,3%,1%,-2%,11%,9%
O=C(O)c1ccc(NC(=S)NC(=O)c2cccc(COc3ccccc3)c2)cc1,8%,-13%,-3%,50µM*,18%,?
CCOc1ccc(N2C(=O)CC(NCC#N)C2=O)cc1 (stereo not drawn),3%,-6%,-7%,56µM*,-7%,22µM*
CCOC(=O)N1CCN(C(=O)C2CC(=O)N(Cc3ccc(OC)cc3)C2)CC1 (stereo not drawn),5%[57.1 µM],21%,-12%,14%,0%,-3%[57.1 µM]
CCOc1ccc(/C=c2\sc3nc(-c4ccco4)nn3c2=O)cc1OCC,-5%,-15%,-2%,-8%,-6%,3%[57.1 µM]
CCCCCCCCOC(=O)c1cc([N+](=O)[O-])c(Sc2ncnc3nc[nH]c23)c([N+](=O)[O-])c1,-7%,?,·,·,-28%,40µM*
COc1cccc(NC(=O)CSc2nnc(Cc3ccc(C)cc3)c(=O)n2N)c1,-2%,-11%,-6%,·,0%,16%
CC1(C)C2CCC(C2)C1(C)NC(=O)CNCc1cccs1 (stereo not drawn),1%,-11%,-6%,89µM*,-4%,-12%
COc1cc(C(=S)N2CCN(c3ccccc3Cl)CC2)cc(O)c1O,2%,?,-23%,35µM*,2%,8%
CS(=O)(=O)c1ccc(C(=O)OCC(=O)NCc2cccs2)cc1[N+](=O)[O-],10%[57.1 µM],?,-4%,·,-3%,1.8µM*
CC(=O)Nc1ccc(CN2CCCC(CO)(Cc3cccc(Cl)c3)C2)cc1 (stereo not drawn),0%,-13%,-27%,0%,5%,5%
SMILES,TrxR1 substrate,VDR inh,KAT2A inh,Sfp PPTase inh,GLS inh,TrxR1 inh
O=C1CS/C(=N/N=C\c2ccn[nH]2)N1,0%[57.1 µM],-6%,-8%,56µM*,6%,-2%[57.1 µM]
COC(=O)c1cccc(C(=O)Nc2ccc(F)cc2)n1,-1%[57.1 µM],3%,16µM*,15%,-1%,-8%[57.1 µM]
CCOCCCNC(=O)C(NC(=O)c1ccc(NC(C)=O)cc1)c1ccccc1 (stereo not drawn),1%,-17%,-2%,32%,-11%,2%
C=CCc1cccc2cc(C(=O)O)c(=O)oc12,-4%,-1%,-17%[0.501 µM],13%,6%,-12%
CC(OC(=O)CCc1nc2ccccc2[nH]c1=O)C(=O)c1ccccc1 (stereo not drawn),9%,2%,1%,9%,1%,0%
CN(C)/C=N/C1=C(C#N)C(c2ccc(Br)cc2)c2ccc3ccccc3c2O1 (stereo not drawn),-1%,-6%,-2%,-7%,-11%,10%[57.1 µM]
Cc1cc(C)c(OCC(=O)OCCNC(=O)c2cccnc2)c(C)c1,-3%,-21%,51%,2%,4%,50µM*
COc1c([N+](=O)[O-])c(=O)n(-c2ccccc2)c2ccccc12,-2%,-12%,-8%,18µM*,7%,6%
COc1ccccc1NC(=O)CSc1nnc(CC(=O)Nc2cccc(C(F)(F)F)c2)n1C,12%,1%,0%,2%,0%,18%

# High-throughput results: PubChem, National Center for Advancing Translational Sciences (NCATS)
